One experiment deals with RXRa DBDmut IVT, anti-RXR (DBD mutation: RXRa K156A/R161A, NR concentration 90 nM). The experiment in a line: PBM binding z-score (relative to random genomic background probes); higher = stronger binding; sequences stand for … in GC…GCGATTGACAGCGTAGAATGAAGG
Put shortly: (§1)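 Binding buffer was PBS pH 7.4 with 2% milk, 0.02% Triton X-100, 1 mM DTT, 0.2 mg/mL BSA and 0.4 mg/ml salmon testes DNA. In it, ligand-free nuclear receptor dimers were incubated 1 h on custom Agilent 4×180K protein-binding microarrays carrying double-stranded probes. Antibodies against each partner (one per run) detected binding, and z-scores were calculated against random background probes after regression normalization of scanned fluorescence.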
In the case of GCTCGCAGGACAAGGTCAGAGCTTTGTCCGTAGA, the PBM binding z-score was found to be 0.16.

ATCGAAAGGTAGAAGGTGAGTATACCCACCCGAA yielded a PBM binding z-score of -0.929.

For AGAACGAGGGCAATGAGTTGAAAGCACGGGTGGC, the PBM binding z-score stood at 2.17.

In the case of TTTCAAAGTTCAAAGGTAACGTAAGTATCCACAC, the PBM binding z-score was found to be 4.68.

Turning to TAGCGTAGGTCATTGGGCCAGTATAGTACGCATC, the PBM binding z-score was 0.868.

Consider ATCTCTAGGTAACCAAGTTCAGTGGATGCCGAAC, for which the PBM binding z-score stood at 0.576.

CCGAGTAGGTTCTGGGGCATTCAGGCAACGGTGA showed a PBM binding z-score of -0.0942.

With ATATGTAGGTTAAGGGTCAGTCAGGTTGGTTCGC, the PBM binding z-score is 1.4.

In turn, CTTCCAAGGTCAGAGAGGTCAGTGAATGCCGAGT showed a PBM binding z-score of 2.97.

In the case of GCGACTGGGGCTAAGCAGGTTACCATAAGGTTGG, the PBM binding z-score is -0.481.

Consider TCTAACAGGCCAGAGGGTCACTCAAGAGGTACGG, for which the PBM binding z-score is 1.

The sequence GCTAGCAGGCCAATTGGGTCACTCAATGACGGGC came in with a PBM binding z-score of -0.58.

Sequence ATCGAAAGGTCGTGATGTGAGTATACAGAAAGGC showed a PBM binding z-score of 1.1.

Sequence AGTCAAAGTTCAGGAGGAGGTAACGTAAAGCACG gave a PBM binding z-score of 3.04.

As for CAGCCTAGGTCAGGGCCACTATAGGAGGAACGTT, the PBM binding z-score was determined as 0.123.

The sequence ACTAGCAGGCTAAGTTTGGGTCACTCAAACAAAG showed a PBM binding z-score of -0.349.

ACAGTCAGGTGAGTGAAGGTAACTCAGCTGGACG had a PBM binding z-score of -0.471.

A further experiment concerns RXRa homodimer (NR concentration 180 nM). Described as above. Put shortly: as §1
Take TATGCTAGGTCAACGATGGTCAGCTAATCTGCTA: the PBM binding z-score came to 2.62.

In turn, AGATGTAGGTTACATCCGGGTCATTCAGGCTATG yielded a PBM binding z-score of 3.33.

Regarding TCTATTAGTTGATTAGGACAACCGAAACAGCGGA, the PBM binding z-score was determined as 0.79.

As for CTCTAAAGGTCGGTTGAGGTGAGTATACGGATAA, the PBM binding z-score came to 2.44.

Sequence CTGACTGGGGCAAAGGTTACCATACTCAGTACGA came in with a PBM binding z-score of 4.06.

The sequence CCTAGCAGGCCAGAGTCACTCAAGCATTTCGCTT showed a PBM binding z-score of -0.442.

In the case of GATACAGGGTCAGCTAGCGGCCAGAGTATGGAAA, the PBM binding z-score worked out at 4.36.

CCTTACGGGTCACGAGGTTATTGCACGACGAGCG came in with a PBM binding z-score of 7.15.

The sequence TCGAGTAGGTTAGTCGGGGCATTGAGCCAACATA showed a PBM binding z-score of -0.18.

Consider CCGACTGGGGCAAAGGTTCCCATACTCAGTACGA, for which the PBM binding z-score amounted to 0.724.

TGTCTAAGTTCAAAGGTAACGTAAGTATCCACAC had a PBM binding z-score of 5.62.

Sequence GCATATCGGTAATACAAGGTGAAAGTCCGATTGT yielded a PBM binding z-score of 0.446.

In turn, TCTATTAGTTGAAGGGCAACCGTCGAGTCCGTTT returned a PBM binding z-score of 0.558.

With CCGACTGGGGCAAAGGTTACCGTACTCAGTACGA, the PBM binding z-score amounted to 3.45.

CCGACTGGAGCAAAGGTTACCATACTCAGTACGA showed a PBM binding z-score of 2.57.

Sequence ATCTCTAGGTAAGCCTCAGTTCAGTGAAGAACGC returned a PBM binding z-score of 0.103.

As for GCCTACGGGTCAAAGGTTATAGCATGAATAGAAT, the PBM binding z-score was 9.55.

Take AGAATGAGGTTATACGTAGATCAGGGAAGAAAGT: the PBM binding z-score was found to be 2.23.

Regarding ACTCGGAGGACAAAAGTCAGAGCTACGCCAGTGA, the PBM binding z-score is 0.0563.

Turning to AGTCAAAGTTCGGGACGAGGTAACGTAAAGCACG, the PBM binding z-score was 1.07.

In the case of CGAACTAGGTCATCCAGGACAGTGCATACATTGA, the PBM binding z-score worked out at 2.88.

AGATCGAGGGCAATGAGTTGATAGCACGGGTGGC had a PBM binding z-score of 0.854.

GCTCGCAGGACAAGGTCAGAGCTTTGTCCGTAGA returned a PBM binding z-score of 2.1.

With ATCGAAAGGTAGAAGGTGAGTATACCCACCCGAA, the PBM binding z-score was found to be 0.752.

On to AGAACGAGGGCAATGAGTTGAAAGCACGGGTGGC, for which the PBM binding z-score was found to be 1.07.

Consider TTTCAAAGTTCAAAGGTAACGTAAGTATCCACAC, for which the PBM binding z-score was 7.2.

Take TAGCGTAGGTCATTGGGCCAGTATAGTACGCATC: the PBM binding z-score stood at 3.6.

With ATCTCTAGGTAACCAAGTTCAGTGGATGCCGAAC, the PBM binding z-score turned out to be 0.536.

As for CCGAGTAGGTTCTGGGGCATTCAGGCAACGGTGA, the PBM binding z-score was -0.58.

Take ATATGTAGGTTAAGGGTCAGTCAGGTTGGTTCGC: the PBM binding z-score stood at 4.19.

Turning to CTTCCAAGGTCAGAGAGGTCAGTGAATGCCGAGT, the PBM binding z-score came to 5.22.

GCGACTGGGGCTAAGCAGGTTACCATAAGGTTGG yielded a PBM binding z-score of -0.00806.

Turning to TCTAACAGGCCAGAGGGTCACTCAAGAGGTACGG, the PBM binding z-score was 2.88.

GCTAGCAGGCCAATTGGGTCACTCAATGACGGGC had a PBM binding z-score of 0.841.

Take ATCGAAAGGTCGTGATGTGAGTATACAGAAAGGC: the PBM binding z-score is 4.56.

AGTCAAAGTTCAGGAGGAGGTAACGTAAAGCACG yielded a PBM binding z-score of 3.26.

As for CAGCCTAGGTCAGGGCCACTATAGGAGGAACGTT, the PBM binding z-score turned out to be 1.84.

For the sequence ACTAGCAGGCTAAGTTTGGGTCACTCAAACAAAG, the PBM binding z-score is 0.549.

The sequence ACAGTCAGGTGAGTGAAGGTAACTCAGCTGGACG displayed a PBM binding z-score of 0.122.

The next experiment relates to THRa:RXRa (NR concentration 90 nM, RXRa partner concentration 90 nM). The experiment is described as above. Summed up: as §1
Turning to TATGCTAGGTCAACGATGGTCAGCTAATCTGCTA, the PBM binding z-score was determined as 3.24.

AGATGTAGGTTACATCCGGGTCATTCAGGCTATG: the PBM binding z-score worked out at 3.72.

Regarding TCTATTAGTTGATTAGGACAACCGAAACAGCGGA, the PBM binding z-score is 1.84.

For CTCTAAAGGTCGGTTGAGGTGAGTATACGGATAA, the PBM binding z-score worked out at 5.16.

Take CTGACTGGGGCAAAGGTTACCATACTCAGTACGA: the PBM binding z-score was 2.08.

On to CCTAGCAGGCCAGAGTCACTCAAGCATTTCGCTT, for which the PBM binding z-score was -0.569.

In the case of GATACAGGGTCAGCTAGCGGCCAGAGTATGGAAA, the PBM binding z-score was 2.56.

Turning to CCTTACGGGTCACGAGGTTATTGCACGACGAGCG, the PBM binding z-score came to 3.67.

In turn, TCGAGTAGGTTAGTCGGGGCATTGAGCCAACATA had a PBM binding z-score of 1.

Turning to CCGACTGGGGCAAAGGTTCCCATACTCAGTACGA, the PBM binding z-score is -0.141.

Consider TGTCTAAGTTCAAAGGTAACGTAAGTATCCACAC, for which the PBM binding z-score was determined as 3.44.

In turn, GCATATCGGTAATACAAGGTGAAAGTCCGATTGT yielded a PBM binding z-score of 3.07.

For the sequence TCTATTAGTTGAAGGGCAACCGTCGAGTCCGTTT, the PBM binding z-score stood at 0.234.

In the case of CCGACTGGGGCAAAGGTTACCGTACTCAGTACGA, the PBM binding z-score amounted to 1.7.

Take CCGACTGGAGCAAAGGTTACCATACTCAGTACGA: the PBM binding z-score turned out to be 1.39.

In the case of ATCTCTAGGTAAGCCTCAGTTCAGTGAAGAACGC, the PBM binding z-score was found to be 0.985.

As to GCCTACGGGTCAAAGGTTATAGCATGAATAGAAT, the PBM binding z-score came out at 3.62.

AGAATGAGGTTATACGTAGATCAGGGAAGAAAGT yielded a PBM binding z-score of 2.23.

On to ACTCGGAGGACAAAAGTCAGAGCTACGCCAGTGA, for which the PBM binding z-score worked out at 0.186.

AGTCAAAGTTCGGGACGAGGTAACGTAAAGCACG: the PBM binding z-score amounted to 2.89.

As to CGAACTAGGTCATCCAGGACAGTGCATACATTGA, the PBM binding z-score was 3.65.

AGATCGAGGGCAATGAGTTGATAGCACGGGTGGC: the PBM binding z-score worked out at 0.856.

GCTCGCAGGACAAGGTCAGAGCTTTGTCCGTAGA came in with a PBM binding z-score of 2.5.

The sequence ATCGAAAGGTAGAAGGTGAGTATACCCACCCGAA yielded a PBM binding z-score of 0.231.

As to AGAACGAGGGCAATGAGTTGAAAGCACGGGTGGC, the PBM binding z-score was 1.22.

For TTTCAAAGTTCAAAGGTAACGTAAGTATCCACAC, the PBM binding z-score was determined as 3.58.

TAGCGTAGGTCATTGGGCCAGTATAGTACGCATC: the PBM binding z-score is 2.08.

With ATCTCTAGGTAACCAAGTTCAGTGGATGCCGAAC, the PBM binding z-score worked out at 1.46.

Regarding CCGAGTAGGTTCTGGGGCATTCAGGCAACGGTGA, the PBM binding z-score came out at 0.118.

With ATATGTAGGTTAAGGGTCAGTCAGGTTGGTTCGC, the PBM binding z-score amounted to 2.78.

For the sequence CTTCCAAGGTCAGAGAGGTCAGTGAATGCCGAGT, the PBM binding z-score is 4.3.

The sequence GCGACTGGGGCTAAGCAGGTTACCATAAGGTTGG yielded a PBM binding z-score of 1.12.

Regarding TCTAACAGGCCAGAGGGTCACTCAAGAGGTACGG, the PBM binding z-score stood at 1.71.

The sequence GCTAGCAGGCCAATTGGGTCACTCAATGACGGGC yielded a PBM binding z-score of 1.66.

In turn, ATCGAAAGGTCGTGATGTGAGTATACAGAAAGGC had a PBM binding z-score of 2.34.

As to AGTCAAAGTTCAGGAGGAGGTAACGTAAAGCACG, the PBM binding z-score stood at 2.88.

CAGCCTAGGTCAGGGCCACTATAGGAGGAACGTT displayed a PBM binding z-score of 2.19.

In the case of ACTAGCAGGCTAAGTTTGGGTCACTCAAACAAAG, the PBM binding z-score is 2.37.

In turn, ACAGTCAGGTGAGTGAAGGTAACTCAGCTGGACG gave a PBM binding z-score of 1.63.
